The source of these data is PubChem BioAssay (EPA / NIEHS).

Activity calls are given as the source filed them. The calls were made as follows: active = hit-call score of the fitted dose curve at least 0.9, where 1 is the maximum; inactive = score below 0.9.

Read-out in the test: Low-density lipoprotein receptor (LDLR), LDLR (gene 3949)
Nature of the test: BSK_CASM3C_LDLR: BioMAP Diversity Plus: CASM3C Assay for Low-density lipoprotein receptor (LDLR) Biomarker Activity (AID 2283045).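 Also: LDLR protein level on the cell surface quantified by ELISA.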 As to conditions: primary human coronary artery smooth muscle cells; actives raise or lower the signal.
As to `ClCC(Cl)CCl`, the result was inactive.

In the case of `CCOP(=S)(OCC)SCSP(=S)(OCC)OCC`, the outcome was inactive.

As for `CC(=O)C(Cl)C(=O)N(C)C` (stereo not drawn), the outcome was inactive.

On to `COc1cc(-c2ccc(N)c(OC)c2)ccc1N`, for which the result was inactive.

Regarding `O=C1C2(Cl)C3(Cl)C4(Cl)C(Cl)(Cl)C5(Cl)C3(Cl)C1(Cl)C5(Cl)C24Cl` (stereo not drawn), the AC50 – broadly, the midpoint of the concentration-response curve, whichever way the signal moves – is 10.5 µM (active).

As for `CCOC(=O)/C=C(C)/C=C/C[C@@H](C)CCCC(C)C`, the AC50 was 27.2 µM (active).

For the compound `CCOP(=S)(OCC)Oc1ccc(S(C)=O)cc1` (stereo not drawn), the result was inactive.

For `ClC1(Cl)C2(Cl)C3(Cl)C4(Cl)C(Cl)(Cl)C5(Cl)C3(Cl)C1(Cl)C5(Cl)C24Cl` (stereo not drawn), the AC50 was 1.14 µM (active).

With `CCC(=O)C(CC(C)N(C)C)(c1ccccc1)c1ccccc1` (stereo not drawn), the outcome was inactive.

Turning to `Cn1sc(Cl)cc1=O`, the outcome was inactive.

With `Oc1cccc2cccnc12`, the outcome was inactive.

For the compound `CC(C)(C)c1cc(O)ccc1O`, the result was inactive.

Turning to `CCNc1nc(NC(C)(C)C)nc(SC)n1`, the result was inactive.

For the compound `CC(C)c1ccc(CO)cc1`, the outcome was inactive.

For `CC(C)(C)CC(C)(C)c1ccc(O)cc1`, the AC50 is 16 µM (active).

With `CCN1CCC2(CC1)COc1cc3c(cc12)N(C(=O)c1ccc(-c2ccc(-c4nnc(C)o4)cc2C)cc1)CC3`, the AC50 was 34.2 µM (active).

Consider `O=Cc1cccc(Oc2ccccc2)c1`, for which the outcome was inactive.

As for `Cc1ccccc1N`, the outcome was inactive.

`O=C(O)C(Cl)(Cl)Cl`: the outcome was inactive.

Turning to `O=c1[nH]c(=O)[nH]c(=O)[nH]1`, the outcome was inactive.

Take `O=[N+]([O-])c1ccc2c3c(cccc13)CC2`: the result was inactive.

`C=CC(=O)OCCCCCC(C)C`: the outcome was inactive.

Turning to `CCC(C)(C)c1ccc(O)c(C(C)(C)CC)c1`, the AC50 is 33.8 µM (active).

As for `CCOP(=S)(OCC)SCCS(=O)(=O)CC`, the outcome was inactive.

Regarding `Nc1ncc([N+](=O)[O-])s1`, the result was inactive.

As to `O=C(O)C(F)(F)C(F)(F)C(F)(F)C(F)(F)C(F)(F)C(F)(F)C(F)(F)C(F)(F)C(F)(F)C(F)(F)F`, the outcome was inactive.

`O=C(O)C(F)(F)C(F)(F)C(F)(F)C(F)(F)C(F)(F)C(F)(F)F`: the outcome was inactive.

Consider `NC(=O)O`, for which the outcome was inactive.

Turning to `Oc1c(I)cc(I)cc1I`, the result was inactive.

`NC(=S)Nc1ccccc1`: the outcome was inactive.

With `COP(=S)(OC)Oc1ccc(S(=O)(=O)N(C)C)cc1`, the result was inactive.

Regarding `COC[C@H](C)N(C(=O)CCl)c1c(C)csc1C`, the result was inactive.

On to `Nc1ccc(-c2ccc(N)c(Cl)c2)cc1Cl`, for which the outcome was inactive.
